Source: publication PMC5700166

Assays:
Assay in all cases: protein-binding microarray (PBM); PBM: ~300 nM protein, 6 mM HEPES pH 7.8, 80 mM KCl, 0.5 mM EDTA, 0.5 mM EGTA, 6% glycerol, 35 ng/ul poly-dIdC, 1% milk, 1 h, room temperature; Ap Aiptasia and Nv Nematostella (sea anemones) / Co Capsaspora / Aq Amphimedon (sponge) / Dm Drosophila / Hu human; RHD is the Rel homology domain; high values mean tight binding
Details in all cases: dsDNA, one strand shown
GST-Ap-NF-kB RHD = molecular target: T1, GST-Ap-NF-kB RHD (Exaiptasia pallida (Aiptasia), UniProt A0A913YAJ5 2-422)
T1 sequence: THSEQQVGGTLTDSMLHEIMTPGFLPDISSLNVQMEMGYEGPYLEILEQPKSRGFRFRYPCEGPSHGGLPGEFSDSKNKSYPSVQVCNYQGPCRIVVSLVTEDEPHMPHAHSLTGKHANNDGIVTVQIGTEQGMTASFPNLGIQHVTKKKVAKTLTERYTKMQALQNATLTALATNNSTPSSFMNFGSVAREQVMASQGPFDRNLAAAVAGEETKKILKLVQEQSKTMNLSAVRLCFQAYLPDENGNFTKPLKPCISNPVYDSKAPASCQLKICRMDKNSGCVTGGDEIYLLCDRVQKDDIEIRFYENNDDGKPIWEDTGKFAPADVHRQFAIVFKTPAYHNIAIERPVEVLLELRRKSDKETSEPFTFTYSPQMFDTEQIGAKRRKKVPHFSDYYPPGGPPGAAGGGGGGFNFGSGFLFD

[1] = molecular target: T2, GST-Nv-NF-kB (Ser allele) (Nematostella vectensis, UniProt A7UNT2 2-411)
T2 sequence: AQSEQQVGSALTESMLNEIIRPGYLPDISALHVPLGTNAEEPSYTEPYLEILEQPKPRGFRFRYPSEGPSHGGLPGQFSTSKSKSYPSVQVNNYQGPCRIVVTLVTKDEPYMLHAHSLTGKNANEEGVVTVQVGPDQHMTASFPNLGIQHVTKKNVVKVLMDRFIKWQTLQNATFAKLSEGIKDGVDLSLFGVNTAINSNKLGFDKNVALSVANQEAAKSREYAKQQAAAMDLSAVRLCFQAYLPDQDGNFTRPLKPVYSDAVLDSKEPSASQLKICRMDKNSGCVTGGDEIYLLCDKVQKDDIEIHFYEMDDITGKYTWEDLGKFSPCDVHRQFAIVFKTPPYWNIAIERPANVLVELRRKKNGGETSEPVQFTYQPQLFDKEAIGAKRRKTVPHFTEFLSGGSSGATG

GST-Co-NF-kB = molecular target: T3, GST-Co-NF-kB (Capsaspora owczarzaki, UniProt F1ARL5 200-546)
T3 sequence: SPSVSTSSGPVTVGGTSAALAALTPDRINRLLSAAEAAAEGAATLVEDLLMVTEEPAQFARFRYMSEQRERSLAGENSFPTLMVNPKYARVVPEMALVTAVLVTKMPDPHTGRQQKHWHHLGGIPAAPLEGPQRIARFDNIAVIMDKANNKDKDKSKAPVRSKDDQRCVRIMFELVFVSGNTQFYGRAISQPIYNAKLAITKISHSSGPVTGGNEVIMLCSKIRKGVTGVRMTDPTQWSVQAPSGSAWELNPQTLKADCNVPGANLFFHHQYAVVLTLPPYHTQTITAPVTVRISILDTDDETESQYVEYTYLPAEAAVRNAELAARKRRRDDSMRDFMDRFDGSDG

GST-Dm-Relish = molecular target: T4, GST-Dm-Relish (Drosophila melanogaster, UniProt Q94527 99-473)
T4 sequence: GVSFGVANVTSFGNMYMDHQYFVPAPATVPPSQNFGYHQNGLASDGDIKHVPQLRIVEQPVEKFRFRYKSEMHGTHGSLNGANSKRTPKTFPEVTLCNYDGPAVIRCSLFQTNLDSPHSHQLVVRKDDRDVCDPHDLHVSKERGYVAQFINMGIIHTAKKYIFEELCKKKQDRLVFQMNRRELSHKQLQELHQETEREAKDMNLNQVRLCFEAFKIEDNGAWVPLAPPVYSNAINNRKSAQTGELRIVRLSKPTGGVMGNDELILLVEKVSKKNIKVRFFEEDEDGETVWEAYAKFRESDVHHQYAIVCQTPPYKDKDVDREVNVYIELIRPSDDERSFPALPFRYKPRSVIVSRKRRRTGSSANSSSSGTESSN

GST-Aq-NF-kB = molecular target: T5, GST-Aq-NF-kB (Amphimedon queenslandica, UniProt A9Y5G7 2-389)
T5 sequence: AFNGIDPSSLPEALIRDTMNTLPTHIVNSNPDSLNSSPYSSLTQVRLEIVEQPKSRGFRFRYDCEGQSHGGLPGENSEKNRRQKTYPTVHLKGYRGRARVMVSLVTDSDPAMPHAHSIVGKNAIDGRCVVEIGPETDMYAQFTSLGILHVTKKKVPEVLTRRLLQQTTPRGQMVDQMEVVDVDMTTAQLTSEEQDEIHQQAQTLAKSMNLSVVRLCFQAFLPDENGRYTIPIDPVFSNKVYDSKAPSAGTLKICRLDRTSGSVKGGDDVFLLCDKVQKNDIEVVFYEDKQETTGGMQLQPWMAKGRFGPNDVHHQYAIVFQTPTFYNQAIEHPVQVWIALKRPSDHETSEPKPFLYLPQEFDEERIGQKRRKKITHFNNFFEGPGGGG

| Sequence | binding signal (GST-Ap-NF-kB RHD) | binding signal [1] | binding signal (GST-Co-NF-kB) | binding signal (GST-Dm-Relish) | binding signal (GST-Aq-NF-kB) |
| --- | --- | --- | --- | --- | --- |
| CCGATTAACATCACTCCCCCCCATGATGTTAATCGGGTCTTGATTCGCTTGACGCTGCTG | 5.11 z-score | 3.12 z-score | 6.71 z-score | 3.23 z-score | 4.01 z-score |
| CCGATTAACATCACCGGAATTCCTGATGTTAATCGGGTCTTGATTCGCTTGACGCTGCTG | 1.13 z-score | – | 1.36 z-score | 3.45 z-score | 2.36 z-score |
| CCGATTAACATCATGGGGGGGAATGATGTTAATCGGGTCTTGATTCGCTTGACGCTGCTG | 6.87 z-score | – | 8.77 z-score | 4.72 z-score | 5.36 z-score |
| CCGATTAACATCAAGGGGGGGAATGATGTTAATCGGGTCTTGATTCGCTTGACGCTGCTG | 6.62 z-score | – | 8.37 z-score | 4.96 z-score | 5.81 z-score |
| CCGATTAACATCATCCGCGGGAGTGATGTTAATCGGGTCTTGATTCGCTTGACGCTGCTG | 1.05 z-score | – | 1.38 z-score | – | 1.92 z-score |
| CCGATTAACATCAAGGGGGGAGGTGATGTTAATCGGGTCTTGATTCGCTTGACGCTGCTG | 4.12 z-score | 4.04 z-score | 5.65 z-score | 3.23 z-score | 4.07 z-score |
| CCGATTAACATCAGGGGGGGAAATGATGTTAATCGGGTCTTGATTCGCTTGACGCTGCTG | 6.79 z-score | 7.98 z-score | 10.2 z-score | 5.34 z-score | 5.89 z-score |
| CCGATTAACATCACCCTTGGGAATGATGTTAATCGGGTCTTGATTCGCTTGACGCTGCTG | 1.03 z-score | – | 2.46 z-score | – | 2.01 z-score |
| CCGATTAACATCAGGGGGGGATATGATGTTAATCGGGTCTTGATTCGCTTGACGCTGCTG | 6.21 z-score | 5.63 z-score | 5.9 z-score | 4.91 z-score | 5.29 z-score |
| CCGATTAACATCAAGGTGTTCCCTGATGTTAATCGGGTCTTGATTCGCTTGACGCTGCTG | 1.65 z-score | – | 2.38 z-score | 4.31 z-score | 2.49 z-score |
| CCGATTAACATCAACCCCCCCCGTGATGTTAATCGGGTCTTGATTCGCTTGACGCTGCTG | 5.8 z-score | 2.64 z-score | 6.25 z-score | 6.51 z-score | 4.08 z-score |
| CCGATTAACATCAAGGGGGGAAATGATGTTAATCGGGTCTTGATTCGCTTGACGCTGCTG | 6.16 z-score | 8.51 z-score | 7.79 z-score | 4.47 z-score | 5.8 z-score |
| CCGATTAACATCACTTCCCCCCCTGATGTTAATCGGGTCTTGATTCGCTTGACGCTGCTG | 5.69 z-score | 5.01 z-score | 8 z-score | 4.33 z-score | 4.94 z-score |
| CCGATTAACATCAATTCCCCCCCTGATGTTAATCGGGTCTTGATTCGCTTGACGCTGCTG | 8.18 z-score | 7.32 z-score | 8.87 z-score | 6.09 z-score | 6.45 z-score |
| CCGATTAACATCAGGTAACCCCATGATGTTAATCGGGTCTTGATTCGCTTGACGCTGCTG | 3.05 z-score | – | 2.06 z-score | 6.29 z-score | 2.29 z-score |
| CCGATTAACATCAGGGGGGGAGATGATGTTAATCGGGTCTTGATTCGCTTGACGCTGCTG | 5.6 z-score | – | 8.63 z-score | 3.66 z-score | 4.59 z-score |
| CCGATTAACATCACCCCAACCCCTGATGTTAATCGGGTCTTGATTCGCTTGACGCTGCTG | 2.55 z-score | – | 3.44 z-score | 2.69 z-score | 2.27 z-score |
| CCGATTAACATCACGGGCACCCCTGATGTTAATCGGGTCTTGATTCGCTTGACGCTGCTG | 1.72 z-score | – | 1.34 z-score | 2.01 z-score | 2.04 z-score |
| CCGATTAACATCAGGTGTTCCCATGATGTTAATCGGGTCTTGATTCGCTTGACGCTGCTG | 1.43 z-score | – | 1.45 z-score | 5.22 z-score | 2.04 z-score |
| CCGATTAACATCACCCCCTCCCCTGATGTTAATCGGGTCTTGATTCGCTTGACGCTGCTG | 3.75 z-score | – | 4.75 z-score | 5.21 z-score | 4.84 z-score |
| CCGATTAACATCACACCCCAACATGATGTTAATCGGGTCTTGATTCGCTTGACGCTGCTG | 1.38 z-score | – | 2.16 z-score | – | 1.02 z-score |
| CCGATTAACATCAGGATATCCCATGATGTTAATCGGGTCTTGATTCGCTTGACGCTGCTG | 2.32 z-score | – | 1.41 z-score | 3 z-score | 2.24 z-score |
| CCGATTAACATCAGTCCCCCCCATGATGTTAATCGGGTCTTGATTCGCTTGACGCTGCTG | 5.83 z-score | 3.57 z-score | 6.28 z-score | 4.23 z-score | 4.7 z-score |
| CCGATTAACATCATAGTGAGGGGTGATGTTAATCGGGTCTTGATTCGCTTGACGCTGCTG | 2.05 z-score | – | 1.74 z-score | – | 1.09 z-score |
| CCGATTAACATCAGGGGGGGGAATGATGTTAATCGGGTCTTGATTCGCTTGACGCTGCTG | 7.86 z-score | – | 8.84 z-score | 5.27 z-score | 5.65 z-score |
| CCGATTAACATCAGTACTTCCCATGATGTTAATCGGGTCTTGATTCGCTTGACGCTGCTG | 1.53 z-score | – | 1.42 z-score | 9.09 z-score | 2.53 z-score |
| CCGATTAACATCAAGGGGGGGATTGATGTTAATCGGGTCTTGATTCGCTTGACGCTGCTG | 7.19 z-score | – | 4.35 z-score | 5.64 z-score | 5.59 z-score |
| CCGATTAACATCACGGGGGGGGATGATGTTAATCGGGTCTTGATTCGCTTGACGCTGCTG | 6.27 z-score | 5.38 z-score | 7.62 z-score | 5.35 z-score | 5.29 z-score |
| CCGATTAACATCACGGGGTGGCCTGATGTTAATCGGGTCTTGATTCGCTTGACGCTGCTG | 1.24 z-score | – | 1.78 z-score | 1.37 z-score | 1.55 z-score |
